According to PubChem BioAssay (NCATS):
Results filed as inconclusive are left out. A call without a number means that no potency is given here. Active and inactive are the calls of the source. Calls follow the shape of the dose curve; as a rule, active = well fitted inhibition curve with a large enough effect; inconclusive = small, poorly fitted or top-dose-only effect; inactive = flat fitted curve, though single readings scatter.

Test system: CRL-7250
Experiment: qHTS assay to identify novel small-molecules to repurpose for Merkel cell carcinoma treatment (AID 1296009); also: nearly all actives have a fitted effect of over 60% in size
Details: MCC and control cell lines, CellTiter-Glo viability, 72 h; series mostly up to 92 µM
Procedure, shortened: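 CellTiter-Glo luminescence after 72 hr compound exposure at 37 degree celsius gave cell viability. Libraries NPC and MIPE were run as 8- and 11-point dose responses; RLUs normalized to DMSO (negative) and no-cell (cytotoxicity) controls.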

SMILES | Potency | outcome
CN1CCc2cc3c(cc2C(=O)Cc2cc4c(cc2C1)OCO4)OCO3 | inactive | –
C/C=C(\C)C(=O)OC1CC2C(CC=C3CC(OC4CC(OC)C(OC5CC(OC)C(OC6CC(OC)C(OC7CC(OC)C(OC8CC(OC)C(OC9OC(CO)C(O)C(O)C9O)C(C)O8)C(C)O7)C(C)O6)C(C)O5)C(C)O4)CCC32C)C2(O)CCC(C(C)=O)C12C (stereo unspecified) | – | inactive [at 9.27 µM]
CC1(C)CC[C@@]2(C(=O)O[C@@H]3O[C@H](CO)[C@@H](O)[C@H](O)[C@H]3O)C(C1)C1=CCC3[C@@]4(C)CC[C@@H](O[C@@H]5O[C@H](C(=O)O)[C@@H](O[C@@H]6OC[C@@H](O)[C@H](O)[C@H]6O)[C@H](O[C@@H]6OC[C@](O)(CO)[C@H]6O)[C@H]5O)C(C)(C)C4CC[C@@]3(C)[C@]1(C)C[C@H]2O (stereo partly specified) | – | inactive [at 9.27 µM]
C[C@@H]1O[C@@H](O[C@H]2[C@H](O)[C@@H](O)[C@H](OC(=O)[C@]34CCC(C)(C)C[C@H]3C3=CCC5[C@@]6(C)CC[C@H](O[C@@H]7O[C@H](C(=O)O)[C@@H](O)[C@H](O)[C@H]7O)C(C)(C)C6CC[C@@]5(C)[C@]3(C)CC4)O[C@@H]2CO)[C@H](O)[C@H](O)[C@H]1O (stereo partly specified) | – | inactive [at 9.27 µM]
C/C(=C/CCC(CO)C1CCC2(C)C3CCC4C(C)(C)C(OC5OC(CO)C(O)C(O)C5O)CC(O)C45CC35CCC12C)COC1OC(CO)C(O)C(O)C1O (stereo unspecified) | inactive | –
O=C1CC(c2ccc([N+](=O)[O-])cc2)=NN1c1ccccc1 | inactive | –
Cn1c2ccc(F)cc2c2c(C(=O)N3CCCC3)cn(-c3ccccc3)c(=O)c21 | inactive | –
COc1cc2c(cc1OC)CC(=O)N(CCCNC[C@H]1Cc3cc(OC)c(OC)cc31)CC2 | inactive | –
COc1c2c(c(C)c3c1C(=O)OC3)OC1(C)CC(O)C34OC(OC)(OC3(C)C)C(O)CC4(C)C1C2 (stereo unspecified) | inactive | –
COc1ccc(C(=O)CC(=O)O)c2c1C=CC(C)(C)O2 | inactive | –
COc1cccc(C(=O)N2CCN(C(=O)COc3cccc(C)c3)CC2)c1OC | inactive | –
COc1cc(O)cc(C)c1C(=O)O[C@H]1[C@@H](OC(C)=O)[C@H](n2ccc(=O)[nH]c2=O)O[C@@H]1CO | inactive | –
COc1ccc(C(O[C@@H]2O[C@H](CO)[C@@H](O)[C@H](O)[C@H]2O)C(CO)Oc2ccc(/C=C/CO)cc2OC)cc1O (stereo partly specified) | inactive | –
C[C@]1(OC(=O)/C=C/c2ccccc2)C[C@H](O)[C@]2(O)C=CO[C@@H](O[C@@H]3O[C@H](CO)[C@@H](O)[C@H](O)[C@H]3O)C12 (stereo partly specified) | inactive | –
CC1(C)O[C@H]2CC(=O)OC[C@@]23C1=C(O)C(=O)[C@]1(C)C3CC[C@@]2(C)[C@H](c3ccoc3)OC(=O)[C@H]3O[C@]321 (stereo partly specified) | inactive | –
Nc1ncnc2c1ncn2CCNCCCCCO | inactive | –
O=C(O[C@H]1[C@@H]2C[C@@H]3OC[C@@](O)([C@H]2[C@H](O[C@@H]2O[C@H](CO)[C@@H](O)[C@H](O)[C@H]2O)O3)[C@@H]1O)c1ccccc1 | inactive | –
CC(C)C1(O)NC(=O)C(CC2(O)c3ccccc3N3C(=O)C(C)(C)NC32)n2c1nc1ccccc1c2=O (stereo unspecified) | inactive | –
CCC(C)/C=C(C)/C=C/C1=CC2=CC(=O)C(C)(O)C(OC(C)=O)C2CO1 (stereo unspecified) | inactive | –
C=C[C@H]1[C@H](O[C@@H]2O[C@H](CO[C@@H]3OC[C@](O)(CO)[C@H]3O)[C@@H](O)[C@H](O)[C@H]2O)OC=C2C(=O)OCC[C@H]21 | inactive | –
O=C(/C=C/c1ccc(O)cc1)OC[C@H]1O[C@@H](O/C(=C\c2ccccc2)C(=O)O)[C@H](O)[C@@H](O)[C@@H]1O | inactive | –
C=C(C(=O)O)C1CC2=C(C)CCCC2(C)C[C@@H]1O (stereo partly specified) | inactive | –
COC(=O)C1=CO[C@@H](O[C@@H]2O[C@H](CO)[C@@H](O)[C@H](O)[C@H]2O)[C@H]2[C@@H]1CC(OC)O[C@@H]2C (stereo partly specified) | inactive | –
CC1(C=O)CCCC2(C)C1CCC13CC(CO)C(CCC12)C3 (stereo unspecified) | inactive | –
C[C@@H]1CC[C@]2(C(=O)O[C@@H]3O[C@H](CO[C@@H]4O[C@H](CO)[C@@H](O)[C@H](O)[C@H]4O)[C@@H](O)[C@H](O)[C@H]3O)CC[C@]3(C)C(=CCC4[C@@]5(C)CC[C@H](O)[C@](C)(C(=O)O)C5CC[C@]43C)[C@@H]2[C@]1(C)O (stereo partly specified) | – | inactive [at 9.27 µM]
COc1cc(/C=C/C(=O)O[C@H]2C[C@@H]3C(C(=O)O)=CO[C@@H](O[C@@H]4O[C@H](CO)[C@@H](O)[C@H](O)[C@H]4O)[C@@H]3[C@H]2C)ccc1O | inactive | –
